An excerpt weighted towards active compounds, which were near 4.6% of everything screened.
ADAM10 inh = human ADAM10 inhibitors, primary screen, biochemical, QFRET, HTS. Disintegrin and metalloproteinase domain-containing protein 10 (Homo sapiens), O14672. recombinant ADAM10, EDANS/DABCYL FRET peptide cleavage, 3 h. inhibition, % at 7 µM. 0.62% of 370,000 active. AID 720582, 2013;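 active = inhibition above a per-campaign cutoff equal to the mean of compounds falling between control-based bounds plus 3 SD, cut at about 20% in these data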;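 note: 0% = DMSO wells while the 100% control is not disclosed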
GRIN3A LBD mod = binders of NR3A ligand-binding domain, primary screen, biophysical, differential scanning fluorimetry, uHTS | Glutamate receptor ionotropic, NMDA 3A (GRIN3A) ligand-binding domain | 2.5% of 340,000 active | Tm shift relative to glycine control, % at 25 µM | NR3A LBD differential scanning fluorimetry, Tm shift; 0% = protein alone, 100% = glycine-bound protein | AID 1259313, 2017;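 active = melting temperature shift of at least 10% of the positive control shift, at one fixed dose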
ADAM17 inh = ADAM17 inhibitors, primary screen, biochemical, QFRET | recombinant ADAM17, EDANS/DABCYL FRET peptide cleavage | inhibition, % at 6.95 µM | 0.83% of 370,000 active;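 active = inhibition above the mean of compounds lying between control limits plus 3 SD, set per campaign, cut at about 8.5% in these data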;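 note: 0% = DMSO-only wells as the low control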
Target sequence (P78536 215-824 limits assumed): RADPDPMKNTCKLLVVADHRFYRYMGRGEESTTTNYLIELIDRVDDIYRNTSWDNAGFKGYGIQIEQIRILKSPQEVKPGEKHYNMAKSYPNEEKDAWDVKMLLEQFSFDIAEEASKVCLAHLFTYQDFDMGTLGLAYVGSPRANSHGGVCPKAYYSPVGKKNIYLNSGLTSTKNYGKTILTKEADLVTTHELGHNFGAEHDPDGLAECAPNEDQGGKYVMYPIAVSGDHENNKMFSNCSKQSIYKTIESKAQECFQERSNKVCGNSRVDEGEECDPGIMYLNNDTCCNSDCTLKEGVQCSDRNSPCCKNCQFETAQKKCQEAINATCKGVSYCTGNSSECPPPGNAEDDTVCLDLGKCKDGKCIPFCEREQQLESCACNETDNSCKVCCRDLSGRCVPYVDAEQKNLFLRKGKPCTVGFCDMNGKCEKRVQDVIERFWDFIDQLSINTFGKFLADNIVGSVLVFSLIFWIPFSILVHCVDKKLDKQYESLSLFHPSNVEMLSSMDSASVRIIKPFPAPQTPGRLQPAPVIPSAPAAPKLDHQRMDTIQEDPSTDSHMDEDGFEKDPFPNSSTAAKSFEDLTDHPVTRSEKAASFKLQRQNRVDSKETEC
FAS TE block = FAS thioesterase domain inhibitors, primary screen, biochemical, fluorescence intensity, uHTS; Fatty acid synthase (Homo sapiens), P49327; recombinant FAS-TE, OMFH fluorogenic substrate, fluorescence endpoint; inhibition, % at 15 µM; 0.67% of 360,000 active; AID 602261, 2012;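 active = compounds whose normalised, plate-corrected inhibition of enzyme fluorescence in the single-dose primary screen is 50% or more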;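 note: 0% = DMSO with enzyme and 100% = substrate without enzyme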
proKLK7 act = proKLK7 zymogen activators, primary screen, biochemical, fluorescence intensity. purified proKLK7, EDANS-DABCYL substrate fluorescence; 100% is mature enzyme control, 0% vehicle. activation, % at 7 µM. 0.9% of 370,000 active;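 active = activation above the mean of all tested compounds plus 3 SD, computed per campaign excluding outliers beyond control limits, cut at about 13% in these data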
FAS-TE inh conf = FAS thioesterase domain inhibitors, confirmation, biochemical, fluorescence intensity, single concentration. shares compounds with FAS TE block. recombinant FAS-TE, OMFH fluorogenic substrate. inhibition, % at 15 µM. 45% of 2,300 active. AID 624325, 2012;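 active = compounds inhibiting the enzyme by at least 50% at 15 µM in any one of the replicates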;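 note: 0% = enzyme with DMSO only and 100% = wells lacking enzyme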
* marks the source's active call; other numbers are inactive results; i = inactive; . = not tested or not shown.

SMILES	ADAM10 inh	GRIN3A LBD mod	ADAM17 inh	FAS TE block	proKLK7 act	FAS-TE inh conf
O=[N+]([O-])c1ccc(S(=O)(=O)Nc2nnc(C3CCCCC3)s2)cc1	8.2	-12.5	4.4	50.3*	0.0	65.2*
Cc1ccc(-n2c(N)c(S(=O)(=O)c3ccccc3)c3nc4ccccc4nc32)cc1	-315.3	-2.9	-79.5	12.7	-7.9	.
CCOC(=O)N1CCN(C(=O)C2CCCN(S(=O)(=O)c3ccc(C)cc3)C2)CC1 (stereo unspecified)	.	-2.7	.	-5.0	.	.
C[C@@H]1CN([C@H](C)CO)C(=O)c2cccc(NC(=O)NC3CCCCC3)c2O[C@@H]1CN(C)C(=O)Nc1ccc(C(F)(F)F)cc1	.	5.0	.	76.9*	.	70.0*
O=C(CN1C(=O)c2cccc([N+](=O)[O-])c2C1=O)N1CCc2ccccc2C1	2.6	.	-0.1	58.9*	0.5	65.0*
CC(=O)Nc1ccc(S(=O)(=O)NCCNS(=O)(=O)c2ccc(NC(C)=O)cc2)cc1	-0.3	0.5	-0.5	-2.0	0.0	.
COc1cc(/C=N/NS(=O)(=O)c2ccc(C)c([N+](=O)[O-])c2)cc([N+](=O)[O-])c1O	1.4	-3.0	-1.1	-2.2	-0.6	.
Cc1ccc(-n2c(SCC(=O)c3ccc4c(c3)OCO4)nc3ccccc3c2=O)cc1	3.6	.	-0.5	.	-0.2	.
Cc1ccc(OCc2nn3c(C4CCCCC4)nnc3s2)cc1	-16.1	.	-3.0	.	-0.1	.
CC(=O)C(N=Nc1ccccc1)(Sc1nnc(-c2ccccc2)n1-c1ccccc1)C(=O)Nc1ccccc1 (stereo unspecified)	14.7	-0.7	4.0	78.9*	-1.9	16.5
CCc1nc2c(OCc3ccc(Cl)cc3)cccn2c1N(C=O)Cc1ccc(OC)cc1	9.4	.	2.9	54.2*	0.5	62.2*
COCc1cc(N2CCN(C(=O)OC(C)(C)C)C[C@H]2C)ccc1N1CCS(=O)(=O)CC1	-8.2	.	-3.2	.	0.5	.
CCCCn1c(=NC(C)=O)c(C#N)cc2c(=O)n3cccc(C)c3nc21	i	2.2	-125.7	50.3*	2.6	31.6
CCCC(=O)N(C1CC(C)C(C#N)(C#N)C1(C#N)C#N)N(C)C (stereo unspecified)	-3.9	1.1	-3.7	62.0*	-0.8	68.4*
CSc1nc2ccc(NC(=O)c3ccco3)cc2s1	4.3	4.4	0.3	-9.5	0.7	.
COC(=O)c1ccccc1NC(=O)CCCCCn1nnc2ccccc2c1=O	0.9	-0.4	3.2	7.0	0.0	.
O=C(N[C@@H](Cc1cccnc1)C(=O)N1CCC[C@H]1C(=O)NC1CCCC1)C1CCCC1	-1.6	.	-2.1	.	0.2	.
COc1ccc(C(C(=O)N(C)C2CCCC2)N(Cc2ccc(F)cc2)C(=O)c2sccc2Cl)cc1OC (stereo unspecified)	1.8	.	0.4	.	-0.1	.
CSc1nnc(-c2ccc(Cl)cc2Cl)o1	-2.9	-1.6	-0.4	-3.2	-0.2	.
Cc1cc(/C=N/n2c(COc3ccccc3)nc3ccccc3c2=O)c(O)c([N+](=O)[O-])c1	17.7	15.5*	7.3	60.2*	0.0	8.8
O=C(NCc1ccc(F)cc1)C(C(=O)NCc1ccc(F)cc1)c1ncc(C(F)(F)F)cc1Cl	0.5	-1.0	5.7	58.1*	0.3	62.2*
COc1ccc(C(=O)Nc2nc3c(s2)CCCC3)cc1S(=O)(=O)N1CCCc2ccccc21	-5.8	-2.9	2.1	63.0*	-19.9	17.1
CC(C)CNC(=O)CC1Oc2ccccc2NC1=O (stereo unspecified)	-8.3	.	-2.3	.	0.1	.
O=C(O)c1ccc(-c2ccc(-c3ccccc3)cc2)s1	.	.	.	0.5	.	.
CCOC(=O)N1C(=O)C[C@](Sc2ccc(OC)cc2)(C(=O)N(C)C)[C@H]1c1ccc(OC)cc1	-9.8	.	-2.2	.	0.5	.
SMILES	ADAM10 inh	GRIN3A LBD mod	ADAM17 inh	FAS TE block	proKLK7 act	FAS-TE inh conf
COC(=O)C1=C(C(=O)OC)[C@@H]2N(Cc3ccccc3)c3ccccc3[C@@]23C[C@@H](C(=O)OC)N(C(=O)CC(C)C)C3=N1	6.3	-2.3	3.7	77.0*	0.1	27.6
COc1ccc(Nc2cccc(Cl)c2)c(C(=O)O)c1	-1.3	0.2	0.4	0.6	0.2	.
CC(C)C[C@@H]1COc2cc(N3CCCC3)ccc2S(=O)(=O)N1C	5.3	.	1.2	.	-0.6	.
Cc1nn(-c2ccccc2)c(N2CCCC2)c1/C=N/Nc1ccc(S(=O)(=O)Nc2ccccc2)cc1[N+](=O)[O-]	4.6	0.5	-1.1	52.7*	-0.2	4.8
O=C(NNS(=O)(=O)c1ccc([N+](=O)[O-])cc1)c1cnn(-c2ccccc2)c1-n1cccc1	-9.2	0.2	-4.1	65.4*	0.0	74.6*
Cc1ccc(Cn2cc(S(=O)(=O)c3ccc(C(C)C)cc3)c(=O)c3cc4c(cc32)OCO4)cc1	-2.2	3.8	2.5	11.4	-3.9	.
C=CCC[C@@H](Cc1ccc(F)cc1)C(=O)OC[C@@H](Cc1c[nH]c2ccccc12)NC(=O)[C@@H](CC=C)CC(=O)N[C@@H](CO)Cc1ccccc1	17.2	7.8	5.3	18.0	-0.6	.
Cc1ccc2c(C)nc(N/C(N)=N/S(=O)(=O)c3ccc([N+](=O)[O-])cc3)nc2c1	11.7	-1.3	-2.1	52.2*	0.7	58.4*
CC(=O)Nc1cccc(NC(=O)CSc2nc(C)c(C)c(C)c2C#N)c1	1.7	-0.6	-0.2	5.3	0.0	.
COc1ccc(-c2c([C@H]3[C@H]4C=CC[C@@H](C)[C@@H]4C(=O)N3Cc3ccccc3)ccc3ccccc23)cc1OC	8.0	-1.0	-1.9	54.7*	-0.9	13.6
Cn1cccc1-c1nc2ccc(NC(=O)c3ccco3)cc2[nH]1	2.5	-4.0	5.6	-3.7	-0.1	.
CCCCc1ccc(C2C3=C(CC(C)(C)CC3=O)NC3=C2C(=O)c2ccccc23)cc1 (stereo unspecified)	-5.6	4.1	-3.3	63.4*	0.0	11.1
CC(=O)Nc1cccc(C(=O)/C=C/c2ccc(/C=C/C(=O)c3cccc(NC(C)=O)c3)cc2)c1	-1.2	.	2.3	.	0.3	.
COc1ccc2sc(-c3ccc(S(C)(=O)=O)cc3)c(-c3ccc4c(c3)OCCO4)c2c1	-149.5	-0.6	-41.5	57.4*	-65.6	22.3
C/C(=N/Nc1ccc(C(=O)O)cc1)c1ccc2c(c1)Nc1ccccc1S2	-62.3	6.7	-10.8	51.5*	4.2	62.1*
CC[C@H](CCCc1ccc(OC)cc1)CCC(=O)N1CCOCC1	-1.3	.	-0.5	.	0.3	.
COc1ccc(C2CC23N=C(c2ccccc2)OC3=O)cc1 (stereo unspecified)	-10.5	0.8	-3.8	85.1*	0.2	95.8*
CN(CCc1ccccn1)C(=O)c1ccc(Sc2ccccc2Cl)c([N+](=O)[O-])c1	-4.6	.	0.6	.	1.1	.

Screens (PubChem BioAssay)
